Most compounds without a hit are left out; they make up all but 0.31% or so of the library.
TRPML1 agonist: human mucolipin-1 channel agonism. Q9GZU1. TRPML1-expressing cells, Ca2+ dye fluorescence, FDSS. activation, % (no concentration beside the values). 410,000 tested, 0.12% active. AID 624414; in the data active = activation above about 50%; inconclusive = mostly about 30% to 49%; also: 0% is about no effect
Target sequence (Q9GZU1 whole entry, looked up): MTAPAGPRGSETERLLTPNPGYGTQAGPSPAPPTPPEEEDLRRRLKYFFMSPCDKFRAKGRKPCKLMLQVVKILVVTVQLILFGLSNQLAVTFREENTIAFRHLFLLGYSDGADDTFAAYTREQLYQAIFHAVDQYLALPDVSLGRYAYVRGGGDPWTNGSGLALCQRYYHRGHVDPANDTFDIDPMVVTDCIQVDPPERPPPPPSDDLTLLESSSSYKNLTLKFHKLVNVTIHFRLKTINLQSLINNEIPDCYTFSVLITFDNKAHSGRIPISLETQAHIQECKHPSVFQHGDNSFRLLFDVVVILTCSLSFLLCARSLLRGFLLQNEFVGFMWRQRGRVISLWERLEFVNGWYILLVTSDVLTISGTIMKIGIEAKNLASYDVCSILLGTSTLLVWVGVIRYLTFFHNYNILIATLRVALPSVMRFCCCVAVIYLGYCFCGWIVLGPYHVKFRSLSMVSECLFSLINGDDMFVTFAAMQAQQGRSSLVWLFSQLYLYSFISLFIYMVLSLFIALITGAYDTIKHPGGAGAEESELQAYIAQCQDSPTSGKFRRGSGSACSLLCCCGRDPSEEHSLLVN
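Calcium fluorescence on an FDSS kinetic reader gave the read-out. Tet-induced TRPML1-DL cells were plated overnight, dye-loaded (Ca8 with quencher, 45-90 min, room temperature, dark), then read 110 s after compound addition, and again 110 s after 4uM final 54-4 (EC80).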
TRPV1 agonist: agonists of human vanilloid receptor 1 (TRPV1); Q8NER1; TRPV1-expressing cells, Fluo-8 calcium influx, agonist mode; activation, % at 8.33 µM; 320,000 tested, 0.19% active; in the data active = activation above about 80%; inconclusive = between about 30% and that limit; also: 0% is about no effect
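TRPV1-expressing cells were cultured overnight at 35.5C and loaded with Fluo-8 calcium dye for 40 to 90 min at room temperature. After a 10 s baseline, compound was added and calcium influx was read kinetically for 3 min (ex 480/em 520 nm).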
TRPML1 blocker: blocks the human TRPML1 channel; Q9GZU1; TRPML1-inducible cells, Ca2+ dye fluorescence, FDSS; hits give low values; inhibition of EC80 agonist-evoked calcium signal; activity change, negative = inhibition, % (concentration not given with the values); 390,000 tested, 0.02% active; in the data active = activity change below about -50%; inconclusive = between about -30% and that limit;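 also: stimulus is agonist 54-4 at its EC80 concentration; % is scaled to controls: 0 for no effect and ±100 for the full control effect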
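TRPML1-DL cells, Tet-induced overnight (~16 h, 37 °C) at 1,500 cells/well, were loaded with Ca8 no-wash dye plus quencher for 45-90 min at room temperature. Compounds were pinned during FDSS kinetic reading; agonist 54-4 at EC80 (4 uM final) then added.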
TRPV1 PAM: enhances activation of the human vanilloid receptor TRPV1. AID 540277. TRPV1-expressing cells, Fluo-8 calcium influx, capsaicin EC20 potentiation. Q8NER1. potentiation, % at 8.33 µM. 320,000 tested, 0.02% active; in the data active = potentiation above about 80%; inconclusive = between about 30% and that limit; also: 0% is about no effect
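TRPV1-expressing cells were cultured overnight at 35.5C and loaded with Fluo-8 calcium dye for 40 to 90 min at room temperature. After a 10 s baseline, compound was added and calcium influx was read kinetically for 3 min (ex 480/em 520 nm).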
* hit, by the source's call; ? = inconclusive; . = no result given.

SMILES	TRPML1 agonist	TRPV1 agonist	TRPML1 blocker	TRPV1 PAM
Cc1ccnc(NC(=O)C2CCN(S(=O)(=O)c3ccc(Cl)c(C(F)(F)F)c3)CC2)c1	2	8	9	-2
O=C(c1cc(-c2ccc(Br)cc2)on1)N1CCCCCC1	0	?	-6	0
CCc1nc(Nc2ccc3c(c2)OCCO3)c2oc3ccccc3c2n1	2	89*	0	-6
CCN(CC)c1ccc2cc(-c3nnc(-c4cccc(Cl)c4)o3)c(=O)oc2c1	62*	.	-20	.
CCc1c(C)sc2c1CCN(Cc1ccc(F)cc1)C2c1ccccc1 (configuration not stated)	0	.	1	.
Cn1nc(-c2ccccc2)c(N2CCCCC2)cc1=O	2	?	26	-19
COc1cc2cc(C)c3nnc(SCC(=O)Nc4cc(C)on4)n3c2cc1OC	-1	-9	-23	108*
COc1ccc(C(C)(C)C)cc1NC(=O)c1ccc2ncsc2c1	0	23	15	-3
COc1ccc2c(c1)C/C(=C\c1ccc(N(C)C)cc1)C2=O	72*	.	.	.
CCN(CC)c1ccc2cc(C(C)=O)c(=O)oc2c1	72*	?	0	-30
CCNC(=S)N1CCC(C(=O)c2ccc(Cl)cc2)CC1	1	81*	12	1
COc1ccc(CCNC(=O)COc2ccc(S(=O)(=O)NC(C)C)cc2Cl)cc1OC	0	0	-61*	-13
Nc1ccc2nc3c(=O)n(C4CCCCC4)c(=O)[nH]c3nc2c1	80*	?	-10	-10
Cc1ccc(NC(=O)c2ccc(S(=O)(=O)NCc3ccco3)cc2)cc1	0	82*	-6	1
Cc1ccc(-c2noc(-c3nnn(CC(=O)Nc4cc(C)cc(C)c4)c3N)n2)cc1	1	.	-15	.
CCCCCC1CCNCC1	0	.	.	.

Screening results deposited in PubChem BioAssay by National Center for Advancing Translational Sciences (NCATS).
